Source: PubChem BioAssay (EPA / NIEHS)
Where “and” joins values, the source holds several entries; their conditions need not be identical. Equal entries are not always repeated. Calls of active or inactive are those of the source. Rule for the calls: active = hit-call score of the fitted dose curve at least 0.9, where 1 is the maximum; inactive = score below 0.9.

read-out: Plasminogen activator inhibitor-1 (PAI1), SERPINE1 (gene 5054); experiment: BSK_hDFCGF_PAI1: BioMAP Diversity Plus: hDFCGF Assay for Plasminogen activator inhibitor-1 (PAI1) Biomarker Activity (AID 2283066); conditions: primary human foreskin fibroblasts; actives raise or lower the signal
Description: BSK_hDFCGF is a cell-based, multiplexed-readout assay that uses foreskin fibroblast, a human skin primary cell, with measurements taken at 24 hours after chemical dosing in a 96-well plate.BSK_hDFCGF_PAI1 is an assay component measured in the BSK_hDFCGF assay. It measures PAI-1 antibody related to regulation of gene expression using ELISA technology.Data from the assay component BSK_hDFCGF_PAI1 was analyzed into 1 assay endpoint. This assay endpoint, BSK_hDFCGF_PAI1, was analyzed with bidirectional fitting relative to DMSO as the negative control and baseline of activity. Using a type of binding reporter, gain or loss-of-signal activity can be used to understand changes in the signaling as they relate to the gene SERPINE1. Furthermore, this assay endpoint can be referred to as a primary readout, because this assay has produced multiple assay endpoints where this one serves a signaling function. To generalize the intended target to other relatable targets, this assay endpoint is annotated to the cytokine intended target family, where the subfamily is plasmogen activator inhibitor.
The levels of cell surface (or secreted, indicated by the prefix "s") biomarker endpoints were measured by ELISA. Overt cytotoxicity to cells in confluent adherent cultures (all systems other than the BT system) was assessed by measuring total protein levels using sulforhodamine B (SRB) staining in parallel cultures at the time of biomarker measurements, indicated as SRB endpoints. For proliferation assays for adherent cell types, individual cell types are cultured at sub-confluence and relative cell numbers quantified by SRB staining at time points optimized for each system (48 h: 3C and CASM3C systems; 72 h: BT and HDF3CGF systems; 96 h: SAg system). SRB was performed by staining cells with 0.1% SRB after fixation with 10% TCA and reading wells at 560 nm.Viability and proliferation of PBMC (T cells) was quantified by Alamar Blue reduction for the SAg and BT systems. For PBMC viability (referred to as PBMC Cytotoxicity within the assay endpoint names), cells were plated (75,000/well in a 96-well plate) and then chemical samples added for 1 h before addition of activators, SEB and TSST-1 (20 ng/mL final concentration each). Cells were incubated for 90 h. Then, Alamar Blue (20 uL/well) (Invitrogen, Cat DAL1100) was added for 6 h, and the plates were read with a fluorescence microplate reader at 546/580 nm (excitation/emission). For PBMC proliferation, cells were plated and activated as above but incubated for only 16 h prior to addition of Alamar Blue. Plates were read after 6 h.

| Structure (SMILES) | outcome | AC50 |
| --- | --- | --- |
| O=C(O)CCC(F)(F)C(F)(F)C(F)(F)C(F)(F)C(F)(F)C(F)(F)C(F)(F)F | inactive | – |
| NC(=O)C(F)(F)C(F)(F)C(F)(F)C(F)(F)C(F)(F)C(F)(F)C(F)(F)F | inactive | – |
| CO[Si](C)(CCC(F)(F)C(F)(F)C(F)(F)C(F)(F)C(F)(F)C(F)(F)F)OC | inactive | – |
| Cc1cc(C)c(O)c(C(C)(C)C)c1 | – | 30.9 µM (active) |
| O=C(O)C(F)(F)C(F)(F)C(F)(F)OC(F)(C(F)(F)F)C(F)(F)F | inactive | – |
| CCN(CC)c1ccc(N=Nc2ccccc2)cc1 | inactive | – |
| O=C(O)C(F)(F)C(F)(F)C(F)(F)C(=O)O | inactive | – |
| O=C1c2c(O)ccc(Nc3ccc(CCO)cc3)c2C(=O)c2c([N+](=O)[O-])ccc(O)c21 | inactive | – |
| OCC(O)CC(F)(F)C(F)(F)C(F)(F)C(F)(F)C(F)(F)C(F)(F)C(F)(F)C(F)(F)F (stereo not given) | inactive | – |
| O=C(O)C(F)(F)C(F)(F)C(F)(F)C(F)(F)C(F)(F)C(F)(F)C(F)F | inactive | – |
| CC(C)(C)c1cc(CCC(=O)NCCCCCCNC(=O)CCc2cc(C(C)(C)C)c(O)c(C(C)(C)C)c2)cc(C(C)(C)C)c1O | inactive | – |
| O=C=Nc1cccc2c(N=C=O)cccc12 | inactive | – |
| O=S(=O)(O)CCC(F)(F)C(F)(F)C(F)(F)C(F)(F)C(F)(F)C(F)(F)C(F)(F)C(F)(F)F | inactive | – |
| O=C(Cl)C(F)(F)C(F)(F)C(F)(F)C(F)(F)C(F)(F)C(F)(F)F | inactive | – |
| NC(O)(C(F)(F)F)C(F)(F)F | inactive | – |
| Nc1cc([N+](=O)[O-])cc(Cl)c1O | inactive | – |
| O=C(O)CCC(F)(F)C(F)(F)C(F)(F)F | inactive | – |
| C[C@]12CC[C@H]3C(=CCc4cc(O)ccc43)[C@@H]1CCC2=O | inactive | – |
| Brc1nc2ccccc2s1 | inactive | – |
| COC(F)(C(F)F)C(F)(F)F (stereo not given) | inactive | – |

| Structure (SMILES) | outcome | AC50 |
| --- | --- | --- |
| FC(F)(F)C(F)(F)C(F)(F)C(F)(F)C(F)(F)C(F)(F)C(F)(F)CCI | inactive | – |
| OCC(F)(F)C(F)(F)C(F)(F)C(F)(F)C(F)(F)C(F)(F)CO | inactive | – |
| CN(C(=O)C(F)(F)C(F)(F)C(F)(F)F)[Si](C)(C)C | inactive | – |
| O=S(=O)(OCC(F)(F)F)C(F)(F)C(F)(F)C(F)(F)C(F)(F)F | inactive | – |
| O=C(Cl)C(F)(F)C(F)(F)C(F)(F)C(F)(F)C(F)(F)C(F)(F)C(F)(F)F | inactive | – |
| O=S(=O)(Cl)C(F)(F)C(F)(F)C(F)(F)C(F)(F)C(F)(F)C(F)(F)C(F)(F)C(F)(F)F | inactive | – |
| O=C(c1ccccc1)c1ccc(O)cc1O | inactive | – |
| Cc1ccc(S(=O)(=O)C(I)I)cc1 | – | 2.41 µM (active) |
| C=CC(=O)OCC(F)(F)C(F)(F)C(F)(F)COC(=O)C=C | – | 3.85 µM (active) and 3.09 µM (active) |
| O=C(O)C(F)(F)OC(F)(F)C(F)(F)OC(F)(F)C(F)(F)OC(F)(F)F | inactive | – |
| C=CC(=O)OCC(F)(F)C(F)(F)C(F)(F)C(F)(F)C(F)(F)C(F)(F)C(F)(F)C(F)F | inactive | – |
| CC1=CC2C3C=CC(C3)C2C1C (stereo not given) | inactive | – |
| Cc1ccc(O)c(-n2nc3ccccc3n2)c1 | inactive | – |
| O=C(F)C1(F)C(F)(F)C(F)(F)C(F)(F)C(F)(F)C1(F)F | inactive | – |
| NC(=O)C(F)(F)C(F)(F)C(F)(F)C(F)F | inactive | – |
| C=C(C)C(=O)OCC(F)(F)C(F)(F)C(F)(F)C(F)F | inactive | – |
| O=S(=O)(O)CCC(F)(F)C(F)(F)C(F)(F)C(F)(F)F | inactive | – |
| NC(=O)C(F)(F)C(F)(F)C(F)(F)C(F)(F)C(N)=O | inactive | – |
| CCOC(C=C(C)CCC=C(C)C)OCC | – | 20 µM (active) |
| Cc1cnccn1 | inactive | – |
